Screens: PubChem BioAssay, National Center for Advancing Translational Sciences (NCATS)
Pf Dd2 inh – blocks in vitro growth of P. falciparum Dd2; P. falciparum Dd2 growth, SYBR Green, 72 h; Potency, µM (titrated, usually from 28.9 µM), for the others: at the highest dose activity, negative = inhibition, actives largely listed as inhibitors; 120,000 compounds, 4.3% hits; active means well fitted inhibition curve with a large enough effect;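 further: plate controls were DMSO vehicle for no effect and reference drug for full effect; nearly all actives have a fitted effect of over 65% in size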
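Readout: SYBR Green fluorescence, 485 nm excitation, 535 nm emission, after ~16 h lysis at 37C. Before that, Dd2-infected red cells (2.5% hematocrit) grew 72 h with compound, 29 uM top final concentration.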
* = called active by the depositor; i = inactive; [ ] = remark or other dose. This excerpt belongs to a sample that is enriched for hits. Potency means the concentration at half of the fitted maximal effect.

SMILES | Pf Dd2 inh
COc1ccc(-n2nc(C3CCCN(C(=O)C(C)(C)C)C3)[nH]c2=O)cc1 (stereo unspecified) | i
CCC(=O)N1CCc2cc(Br)cc(S(=O)(=O)CCC(=O)NCCc3ccccc3)c21 | -3.5%
Cn1c(CN2C[C@H](O)C[C@H]2c2nc(-c3ccc(OC(F)(F)F)cc3)no2)nc2ccccc21 | i
CC(C)S(=O)(=O)c1oc(-c2cccs2)nc1S(=O)(=O)c1ccc(F)cc1 | 10µM*
COc1ccc(CCC(=O)NCCc2csc(-c3cccc(C)c3)n2)cc1 | -18.7%
O=C(NCc1c[nH]c2ncccc12)c1cccc2[nH]ccc12 | -20.7%[44.1 µM]
CC(C)N1CCC2(CC1)CN(C(=O)c1ccccn1)Cc1ccccc1O2 | i
Cc1nnnn1CC(=O)Nc1nn(Cc2ccccc2)c2cccc(OC(C)C)c12 | i
COc1cccc(C(=O)N2CCCC(c3nn[nH]n3)C2)c1 (stereo unspecified) | 40.2%
NC(=O)COC[C@@H]1CN(C(=O)CC2CCCCC2)C[C@H]1c1ccncc1 | 2.4%
CC(C)NC(=O)c1nc(-c2ccsc2)c2ccccn12 | 2.1%[44.1 µM]
Cc1ccc(-n2nc(C)c([C@@H]3C=C[C@@H](NCc4ccc(N(C)C)cc4)C3)c2C)cc1Cl | -42.3%[44.1 µM]
CCOc1ccc(C(=O)Nc2ccc3nc(SCCOc4ccccc4)sc3c2)cc1 | -14.1%
CCn1ncc(CN2CC(F)(F)C[C@H]2c2nc(C(=O)NC)no2)c1C | 3.9%
Cc1ccc(N2C(=O)CSC23CCN(C(=O)C2CC2)CC3)cc1 | 3.5%
CCOc1cc(=O)n2c(c1C(=O)Nc1ccc3c(c1)OCCO3)CCCCC2 | 13.3%
CC(C)NC(=O)c1nc(-c2cccc(C(F)(F)F)c2)c2cnccn12 | 1.78µM*
Cc1noc(C)c1C(=O)NC1CCCc2c1[nH]c1ccc(F)cc21 (stereo unspecified) | -10.9%
Cc1noc(C)c1S(=O)(=O)NCc1cccnc1N(C)Cc1ccccc1 | i
COc1ccc(N2Cc3c(NCc4ccc5c(c4)OCO5)ncnc3N(C)CC2=O)cc1 | i
CC(C)N1C[C@H](O)C[C@H]1c1nnc2n1CCN(C(=O)c1ccc3ncccc3c1)CC2 | 12.3%
CCOC(=O)c1cnc2c(ccc3ccccc32)c1Nc1ccc(C(C)=O)cc1 | 5.01µM*
CCc1nc2ccc(C(=O)NCCc3ccc(OC)c(OC)c3)cc2nc1CC | 8.4%
Cc1ccccc1Nc1c(-c2ccc(N3CCOCC3)cc2)nc2cccc(C)n12 | 10µM*
O=C(c1cc(-c2ccccc2)n[nH]1)N1CCc2c(nc(-c3ccc(F)cc3)[nH]c2=O)C1 | -18.4%
SMILES | Pf Dd2 inh
Brc1ccc(Nc2c3c(nc4nncn24)CCC3)cc1 | 3.98µM*
Cc1cc(C)c(CN2CCCC23Cc2ccccc2CNC3=O)c(C)c1 (stereo unspecified) | -4.6%
COc1ccc(N2CC(C(=O)N(C)C)NC2=O)cc1 (stereo unspecified) | -0.8%[44.1 µM]
COc1ccc(CN2C(=O)[C@@H]3C[C@@H](CN3C)Oc3ccccc32)cc1 | i
CCc1ccc(Oc2c(C(F)(F)F)oc3c(CN4CCN(CC)CC4)c(O)ccc3c2=O)cc1 | 0.1µM*
CN(Cc1cccc(-c2nn[nH]n2)c1)C(=O)C1CCCN(CC(N)=O)C1 (stereo unspecified) | -11.2%
CCCCc1ccc(Nc2cc(C)nc(-n3nc(C)cc3C)n2)cc1 | 2.82µM*
COc1ccc(S(=O)(=O)N2CCC(CC(=O)NCc3ccccc3)C2)cc1OC (stereo unspecified) | i
CCOC(=O)N1CCc2c(sc3c2c(=O)n(-c2ccc(Cl)cc2)c(=O)n3CC(=O)c2ccc(F)cc2)C1 | i
C=CCNC(=O)CCc1c(CC)nn(-c2ccc(OC)cc2)c1Oc1ccccc1F | i
Cc1ccc(CNC(=O)CCc2cn(Cc3ccc(C)cc3)c3ccccc23)cc1 | -22.1%
COc1ccccc1CNC[C@H]1Cn2c(-c3cccc(Cl)c3)cnc2CO1 | 12.6µM*
O=C1NC(=NC2CCCC2)C2(CCN(CC3CC3)C2)N1c1cccnc1 (stereo unspecified) | -12.0%
CC(C)(C)C1CCC2(CC1)NC(=O)N(CC(=O)Nc1ccc3c(c1)OCCO3)C2=O (stereo unspecified) | 7.94µM*
COc1ccccc1-c1ccc2ncc(Nc3ccc4c(c3)OCO4)n2n1 | -4.7%[44.1 µM]
CC(=O)N1CCC(NC2(Cc3cc(COc4ccccc4)on3)COC2)CC1 | -1.0%[44.1 µM]
CC(=O)NCC(c1ccc2c(c1)OCO2)N1CCN(c2ccccc2)CC1 (stereo unspecified) | -1.6%
COc1cc(=O)n2c(c1C(=O)Nc1ccc(F)c(F)c1)CCCC2 | 20.7%
CC(=O)NC[C@H]1O[C@@H](CC(=O)NC(C)C)[C@H](O)[C@@H]1O | 24.5%[44.1 µM]
COc1ccc(NC(=O)c2ccc3c(c2)OCCN(CCC(F)(F)F)C3)c(F)c1 | -23.1%[44.1 µM]
C[C@@H](NC(=O)Nc1ccccc1)c1onc(-c2ccc(F)cc2)c1C(=O)O | -14.4%[44.1 µM]
